Measured values taken from PubChem BioAssay (NCATS).
Records with an inconclusive call do not appear. Calls of active or inactive are those of the source. Unless noted, calls follow the shape of the dose curve; as a rule, active = well fitted curve in either direction with a large enough effect (not every such curve was filed as active); inconclusive = small, poorly fitted or top-dose-only effect, or another doubt; inactive = flat fitted curve, though single readings scatter.

Key:
[1] = AP1 Signaling Pathway (AID 357); conditions: ME-180 AP-1-bla reporter, EGF-induced, beta-lactamase ratio, 5 h; at 17.2 µM (top of the series) unless noted; also: % is scaled to controls: 0 for no effect and ±100 for the full control effect
Summary of the method: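 AP-1-bla ME-180 cells with beta-lactamase reporter under AP-1 response element, stimulated with EC50 EGF; compounds titrated, 5 hours at 37 degrees Celsius. CCF4 read at 460/530 nm ratio; positive and negative modulators judged by AC50.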

[2] = NFAT Signaling Pathway (AID 444); conditions: Jurkat NFAT-bla M1, carbachol, beta-lactamase ratio, 5 h; at 17.2 µM (top of the series) unless noted;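 also: carbachol stimulus at about its EC50 of 1 µM final; % is scaled to controls: 0 for no effect and ±100 for the full control effect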
Summary of the method: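 Jurkat cells with NFAT-driven β-lactamase reporter and co-expressed M1 receptor, stimulated with carbachol (final 1 uM, ~EC50), compound titration, 5 h at 37 °C. CCF4 loaded 1 h at RT; 460/530 nm ratio gave %activity and AC50.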

[3] = Stat Signaling Pathway (AID 446);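 also: ME-180 cervical cancer cells given 40 pM IL-6 alongside compound; SIE-controlled beta-lactamase reporter measured as 460/530 nm FRET emission ratio; % is scaled to controls: 0 for no effect and ±100 for the full control effect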
Summary of the method: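 Reporter line: ME-180 cervical carcinoma, SIE-beta-lactamase. Treatment: compound with 40 pM IL-6, 5 hrs, 37 C, in low-serum OPTI-MEM with 10 mM HEPES pH 7.3. Detection: 460/530 nm fluorescence.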

[4] = biological target: Glucocorticoid receptor (Homo sapiens) (UniProt P04150); assay: GR-GFP Redistribution (AID 450;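 active = compounds whose dose series gives a full or clear partial fitted curve of increased nuclear translocation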; also: potency is read from the fitted curve at half-maximal effect); conditions: U2OS GR-GFP nuclear translocation, laser cytometry, 2 h
Chain of Glucocorticoid receptor (Homo sapiens) (P04150 whole entry, looked up): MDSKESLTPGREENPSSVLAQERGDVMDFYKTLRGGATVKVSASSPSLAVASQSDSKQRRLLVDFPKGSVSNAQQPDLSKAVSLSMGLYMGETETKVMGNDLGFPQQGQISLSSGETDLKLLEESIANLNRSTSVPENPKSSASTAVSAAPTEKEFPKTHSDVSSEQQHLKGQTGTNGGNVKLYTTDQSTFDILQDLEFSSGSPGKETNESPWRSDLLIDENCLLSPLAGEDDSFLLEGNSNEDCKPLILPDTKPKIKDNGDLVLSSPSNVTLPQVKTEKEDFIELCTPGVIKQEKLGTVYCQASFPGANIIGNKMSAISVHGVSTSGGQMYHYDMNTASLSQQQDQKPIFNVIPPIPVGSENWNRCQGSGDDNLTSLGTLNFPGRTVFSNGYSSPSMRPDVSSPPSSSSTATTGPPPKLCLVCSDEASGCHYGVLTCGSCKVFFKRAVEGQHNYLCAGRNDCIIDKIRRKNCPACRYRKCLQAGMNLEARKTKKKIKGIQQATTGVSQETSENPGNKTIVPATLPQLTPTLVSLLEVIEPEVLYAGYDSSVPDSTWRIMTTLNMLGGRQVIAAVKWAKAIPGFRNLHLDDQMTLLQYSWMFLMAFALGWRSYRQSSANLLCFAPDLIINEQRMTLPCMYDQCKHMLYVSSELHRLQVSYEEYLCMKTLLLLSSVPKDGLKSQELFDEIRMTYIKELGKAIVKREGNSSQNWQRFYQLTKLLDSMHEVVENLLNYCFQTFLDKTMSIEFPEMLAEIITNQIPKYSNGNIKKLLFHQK

COc1ccc2c(c1OC)C(=O)OC2c1c(O)n(C2CCCCC2)c(=O)[nH]c1=O (configuration not stated)
inactive: activity change, negative = inhibition [1] -13.3% | activity change, negative = inhibition [2] -3.36% | outcome [3] | Potency [4] > 20.6 µM

COc1ccc(Cn2c(O)c(C=NCCCn3ccnc3)c(=O)[nH]c2=O)cc1
inactive: activity change, negative = inhibition [1] -15.8% | activity change, negative = inhibition [2] -15.1% | outcome [3] | Potency [4] > 20.6 µM

O=c1[nH]c(=O)n(Cc2ccco2)c(O)c1C=NCCCn1ccnc1
inactive: activity change, negative = inhibition [1] 10% | activity change, negative = inhibition [2] -8.42% | outcome [3] | Potency [4] > 20.6 µM

CCn1c(O)c(C(=O)CC2NCCc3ccccc32)c(=O)n(CC)c1=S (configuration not stated)
inactive: activity change, negative = inhibition [1] 5.38% | activity change, negative = inhibition [2] 22.3% | outcome [3] | Potency [4] > 20.6 µM

Cn1c(O)c(C=NCCCNC2CCCCC2)c(=O)n(C)c1=O
inactive: activity change, negative = inhibition [1] 3.35% | activity change, negative = inhibition [2] -13.3% | outcome [3] | Potency [4] > 20.6 µM

CCOC(=O)C1=C(C)OC(N)=C(C(=O)OCC)[C@@]12C(=O)N(CC(N)=O)c1ccccc12
inactive: activity change, negative = inhibition [1] 1.68% | activity change, negative = inhibition [2] 2.5% | outcome [3] | Potency [4] > 20.6 µM

CC(=O)[C@@]1(O)CC[C@H]2[C@@H]3CC=C4C[C@@H](O)CC[C@]4(C)[C@H]3CC[C@@]21C
inactive: activity change, negative = inhibition [1] 0.531% | activity change, negative = inhibition [2] 10.8% | outcome [3] | Potency [4] > 20.6 µM

CCCCSP1(=S)NCCCO1 (configuration not stated)
inactive: activity change, negative = inhibition [1] 2.22% | activity change, negative = inhibition [2] 1.86% | outcome [3] | Potency [4] > 20.6 µM
